Source: PubChem BioAssay (National Center for Advancing Translational Sciences (NCATS))
ALDH1A1 block: blocks purified human ALDH1A1 activity; AID 1030; Potency, µM (doses to about 75.3 µM), without a hit: at the highest dose activity, negative = inhibition, hits mostly inhibitors; Purified ALDH1A1, NADH fluorescence, propionaldehyde substrate; P00352; 220,000 tested, 7.3% active; active means well fitted inhibition curve with a large enough effect, not every such curve was filed as active; inconclusive means small, poorly fitted or top-dose-only effect, or another doubt; inactive means no such curve, though single readings can be large or run the other way;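 further: plate controls were no enzyme wells and a reference inhibitor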
Tau fluor counter: counter-screen for tau fibril formation inhibitors | 280,000 tested, 0.93% active | Potency, µM (doses to about 57.7 µM), without a hit: top-dose activity change, negative = decrease | tau K18 P301L Alexa594 fluorescence, heparin fibrillization | AID 1463; further: nearly all actives have a fitted effect of over 55% in size
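Human tau K18 P301L (15 uM unlabeled, 0.24 uM Alexa 594-labeled) in 100 mM sodium acetate pH 7 with 20 uM heparin, 6 hr at 37 C. ThT 30 uM added, 1 hr ambient; Alexa 594 FP and total fluorescence read at 555/632 nm.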
Tau fibril ThT: inhibitors of human tau fibril formation, thioflavin T binding; 270,000 tested, 2.1% active; P10636; Potency, µM (titrated, usually from 57.4 µM), inactives show at the top dose activity, negative = inhibition, actives largely listed as inhibitors; recombinant tau K18 P301L, heparin-induced fibrillization, ThT fluorescence; AID 1460; further: nearly all actives have a fitted effect of over 55% in size
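Fibril formation assay: tau K18 P301L at 15 uM with trace Alexa 594 label, heparin inducer 20 uM, pH 7 sodium acetate buffer, 37 C for 6 hr; endpoint ThT signal.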
HPGD block: HPGD (human) dehydrogenase inhibition; P15428; purified HPGD, NADH fluorescence kinetic, PGE2 substrate; Potency, µM, for inactives: at the highest dose activity change, negative = inhibition, usual class: inhibitors; 150,000 tested, 4.3% active; AID 894; active means well fitted inhibition curve with a large enough effect, not every such curve was filed as active; inconclusive means small, poorly fitted or top-dose-only effect, or another doubt; inactive means no such curve, though single readings can be large or run the other way
Target sequence (P15428 whole entry, looked up): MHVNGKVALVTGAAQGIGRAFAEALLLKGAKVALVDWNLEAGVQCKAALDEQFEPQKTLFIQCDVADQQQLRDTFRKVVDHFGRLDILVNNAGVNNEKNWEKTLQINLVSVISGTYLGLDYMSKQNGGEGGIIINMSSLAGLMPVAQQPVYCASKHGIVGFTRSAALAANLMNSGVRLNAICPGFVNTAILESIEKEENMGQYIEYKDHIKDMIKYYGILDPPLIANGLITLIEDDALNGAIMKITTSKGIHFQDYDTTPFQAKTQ
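20 nM HPGD preincubated 15 min at room temperature with compound in 50 mM Tris-HCl pH 8, 0.01% Tween 20. Started with 1 mM NAD+ and 30 uM prostaglandin E2; NADH fluorescence (360/450 nm) read 5 times over 30-s intervals, last minus first.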
Tau fibril FP: tau fibrillization inhibition (FP); P10636; 280,000 tested, 0.39% active; K18 P301L tau heparin fibrillization, Alexa594 FP, 6 h; Potency, µM (titrated, usually from 57.7 µM), without a hit: top-dose activity, negative = inhibition, actives largely listed as inhibitors; further: nearly all actives have a fitted effect of over 55% in size
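Heparin (20 uM) drove fibril formation of recombinant tau K18 P301L, 15 uM unlabeled with 0.24 uM Alexa 594 label, for 6 hr at 37 C in 100 mM sodium acetate pH 7. Fluorescence polarization (555/632 nm) read 1 hr after 30 uM ThT.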
NPSR antagonist: antagonists of human neuropeptide S receptor cAMP signaling; Q6W5P4; CHO-NPSR cells, cAMP TR-FRET, antagonist mode; Potency, µM (highest dose often 38.3 µM), for the others: top-dose activity change, negative = inhibition, most hits filed as inhibitors; 220,000 tested, 1% active; AID 1461; further: nearly all actives have a fitted effect of over 50% in size
Target sequence (Q6W5P4 whole entry, looked up): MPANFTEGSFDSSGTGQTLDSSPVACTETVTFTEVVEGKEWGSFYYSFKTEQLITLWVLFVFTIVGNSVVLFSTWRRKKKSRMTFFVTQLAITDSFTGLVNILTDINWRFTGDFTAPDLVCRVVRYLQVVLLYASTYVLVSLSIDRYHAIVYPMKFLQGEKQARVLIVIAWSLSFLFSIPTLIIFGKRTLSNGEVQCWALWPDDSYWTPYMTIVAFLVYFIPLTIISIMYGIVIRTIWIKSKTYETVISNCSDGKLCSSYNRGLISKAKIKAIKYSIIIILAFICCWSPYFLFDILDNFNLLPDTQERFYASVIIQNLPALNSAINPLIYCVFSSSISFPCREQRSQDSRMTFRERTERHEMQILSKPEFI
* hit, by the source's call; ! = not confirmed by another sample; [ ] = remark or other dose. Hits are enriched below; roughly 9.5% of the tested compounds scored in any of these assays. Unless noted, the call rests on the fitted dose curve; in most records, active means well fitted curve in the direction sought with a large enough effect; inconclusive means small, poorly fitted or top-dose-only effect, or another doubt; inactive means no such curve, though single readings can be large; an effect the other way counts as inactive or inconclusive. Unless noted, on the % scale 0 is the no-effect control and ±100 the full control effect; potency means the concentration at half of the fitted maximal effect.

CC(C)=CCCC1(C)C=Cc2c(O)c3c(c(CC=C(C)C)c2O1)OC12C(=CC4CC1C(C)(C)OC2(C/C=C(/C)C(=O)O)C4O)C3=O (centres undefined) was read as ALDH1A1 block -10.8%, Tau fluor counter -25.2%, Tau fibril ThT 17.8µM*, HPGD block inconclusive and Tau fibril FP inconclusive.
`O=C(CN1CCOCC1)c1cccc2ccccc12` gave ALDH1A1 block 12.6µM*, Tau fluor counter -13.0%, Tau fibril ThT inconclusive, HPGD block -8.8%, Tau fibril FP -13.2% and NPSR antagonist 0.4%[46.1 µM].
Screening Cc1cc2c(s1)NC(=O)CN=C2c1cccs1 returned ALDH1A1 block inconclusive, Tau fluor counter -2.3%, Tau fibril ThT 0.6%, HPGD block 25.1µM*, Tau fibril FP -0.8% and NPSR antagonist inconclusive.
`CCCCC/C=C\C[C@@H](/C=C/C=C\C/C=C\CCCC(=O)O)OO` gave ALDH1A1 block 3.3%, Tau fluor counter -0.9%, Tau fibril ThT -4.5%, HPGD block -5.1% and Tau fibril FP 10.9%.
For COc1cc(-c2ccc(N)c(OC)c2)ccc1N the results were ALDH1A1 block inconclusive and HPGD block -18.1%.
CC(C)(COCC1CO1)COCC1CO1 (centres undefined) was read as ALDH1A1 block 1.2% and HPGD block -10.0%.
For Cc1ccccc1N1C(=O)NC(=O)/C(=C\c2ccc3c(c2)CCCN3Cc2ccccc2)C1=O the results were ALDH1A1 block inconclusive, Tau fluor counter -2.4%, Tau fibril ThT 3.2%, HPGD block 1.78µM*, Tau fibril FP -0.4% and NPSR antagonist 4.7%.
C=C(C)C#N was read as ALDH1A1 block -8.0% and HPGD block -4.5%.
Screening CC(=O)c1cccc(NC2=NCC(C)S2)c1 (centres undefined) returned ALDH1A1 block -5.6%, Tau fluor counter -7.8%, Tau fibril ThT -12.1%, HPGD block 14.1µM*, Tau fibril FP 1.7% and NPSR antagonist 0.3%[46.1 µM].
For COCCCOc1ccnc(CS(=O)c2nc3ccccc3[nH]2)c1C (centres undefined) the results were ALDH1A1 block 5.97µM*, Tau fluor counter -24.9%, Tau fibril ThT 10µM*, HPGD block inconclusive and Tau fibril FP inconclusive.
Screening CC(C)C[C@H]1C(=O)N2CCC[C@H]2[C@]2(O)O[C@](NC(=O)[C@@H]3C=C4c5cccc6[nH]c(Br)c(c56)CC4N(C)C3)(C(C)C)C(=O)N12 (some centres undefined) returned ALDH1A1 block inconclusive, Tau fluor counter inconclusive, Tau fibril ThT inconclusive, HPGD block -23.2%, Tau fibril FP 0.5% and NPSR antagonist 1.58µM*.
For O=C(c1ccc(N2CCCCC2)c([N+](=O)[O-])c1)N1CCC2(CC1)OCCO2 the results were ALDH1A1 block inconclusive, Tau fluor counter -7.4%, Tau fibril ThT -3.6%, Tau fibril FP 8.0% and NPSR antagonist 1.8%.
C/C(=N\NP(=S)(c1ccccc1)c1ccccc1)c1ccc(O)cc1O was read as Tau fluor counter 31.6µM*[quencher], Tau fibril ThT inconclusive, Tau fibril FP -2.6% and NPSR antagonist -43.7%.
For CCOP(=S)(OCC)Oc1cc(C)oc(=O)c1Cl the results were ALDH1A1 block 1µM*, Tau fluor counter -25.6%, Tau fibril ThT inconclusive, Tau fibril FP inconclusive and NPSR antagonist -14.2%.
Screening O=C(c1ccc(CS(=O)(=O)c2ccc(Br)cc2)o1)N1CCC2(CC1)OCCO2 returned ALDH1A1 block -2.7%, Tau fluor counter -16.7%, Tau fibril ThT -13.9%, HPGD block -4.9%, Tau fibril FP -10.7% and NPSR antagonist -3.7%[46.1 µM].
Screening O=C(NCc1ccccn1)c1ccccc1Cl returned ALDH1A1 block inconclusive, Tau fluor counter 1.2%, Tau fibril ThT -0.3%, HPGD block 6.31µM*, Tau fibril FP -3.3% and NPSR antagonist -20.2%[46.1 µM].
Screening O=[N+]([O-])c1ccccc1 returned ALDH1A1 block 31.6µM* and HPGD block -10.4%.
CCn1cc(C(=O)N2CCOCC2)c2ccccc21 was read as ALDH1A1 block 8.0%, Tau fluor counter -2.4%, Tau fibril ThT 0.5%, Tau fibril FP -4.9% and NPSR antagonist 7.8%.
Screening Cc1ccccc1CN1C(=O)C(C)N=C(c2ccccc2)c2ccccc21 (centres undefined) returned Tau fluor counter 1.3%, Tau fibril ThT -1.5% and Tau fibril FP -0.8%.
`CC(C)=CCCC1(C)C=Cc2c(O)c3c(c(CC=C(C)C)c2O1)OC12C(=CC4CC1C(C)(C)OC2(C/C=C(/C)C(=O)O)C4=O)C3=O` (centres undefined) gave ALDH1A1 block -5.7%, Tau fluor counter -15.8%, Tau fibril ThT 22.4µM*, HPGD block inconclusive and Tau fibril FP inconclusive.
For CCCCC/C=C\C/C=C\C/C=C\C/C=C\CCCC(=O)O the results were ALDH1A1 block 7.94µM*!, Tau fluor counter inconclusive, Tau fibril ThT 28.2µM*!, HPGD block 15.8µM*! and Tau fibril FP inconclusive.
Screening Nc1ccc2c(c1)Cc1ccccc1-2 returned ALDH1A1 block inconclusive, Tau fluor counter -8.1%, Tau fibril ThT inconclusive, HPGD block inconclusive, Tau fibril FP inconclusive and NPSR antagonist 7.9%.
`CCOC(=O)c1ccc(NC(=O)CSc2cc(=O)n(CC)c3ccccc23)cc1` gave Tau fluor counter -22.5%, Tau fibril ThT 3.7% and Tau fibril FP inconclusive.
COc1ccc(CN2C(=O)NC(=O)/C(=C/c3ccc([N+](=O)[O-])s3)C2=O)cc1 was read as ALDH1A1 block 3.98µM*, Tau fluor counter inconclusive, Tau fibril ThT 7.94µM*, Tau fibril FP 25.1µM* and NPSR antagonist 17.2%.
CN(CCc1ccc(Cl)c(Cl)c1)[C@@H]1CCCC[C@@H]1N1CCCC1 was read as ALDH1A1 block 3.55µM*, Tau fluor counter inconclusive, Tau fibril ThT inconclusive and Tau fibril FP -0.3%.
For CN(C)CCCc1c[nH]c2ccccc12 the results were ALDH1A1 block 2.7%[13.5 µM] and HPGD block -7.5%.
